Screening data deposited in PubChem BioAssay by several laboratories.
Rows were chosen to be rich in hits. Some 9.7% of all compounds tested hit in one or more screens of this group.
WNV NS2B-NS3 inh: inhibitors of West Nile virus NS2B-NS3 protease; WNV NS2B-NS3 protease, fluorogenic substrate Ex360/Em465; hits give low values; z-score (no concentration beside the values); 0.18% of 65,000 active; in the data active = z-score below about -3
Abs 340nm: compounds absorbing at 340 nm; compound absorbance at 340 nm, fold over control; fold change at 10 µM; 65,000 tested, under 10 active; AID 708;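 active = at 10 µM dose, initial 340 nm absorbance at least 2 fold that of control wells; inactive = change under 2 fold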;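 also: initial absorbance extrapolated from kinetic A340 decline of NADH oxidation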
M1 agonist: agonists of M1 muscarinic receptor; CHO-M1 cells, Fluo-4 calcium fluorescence, agonist mode; hits give high values; B-score at 10 µM; 3% of 64,000 active;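 active = fluorescence rise, raw or as B-score row- and column-corrected plate score, outside the 99.7% band of its plate's samples, either direction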
M1 antag: M1 muscarinic receptor (rat) antagonism | P08482 | B-score at 10 µM | CHO-M1 cells, Fluo-4 calcium, ACh EC80 antagonist mode; hits give low values | AID 628 | 3.4% of 64,000 active;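 active = calcium fluorescence response, raw or row-and-column corrected B-score, differing from the plate sample mean either way at a set confidence level, mostly lower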
Target sequence (P08482 whole entry, looked up): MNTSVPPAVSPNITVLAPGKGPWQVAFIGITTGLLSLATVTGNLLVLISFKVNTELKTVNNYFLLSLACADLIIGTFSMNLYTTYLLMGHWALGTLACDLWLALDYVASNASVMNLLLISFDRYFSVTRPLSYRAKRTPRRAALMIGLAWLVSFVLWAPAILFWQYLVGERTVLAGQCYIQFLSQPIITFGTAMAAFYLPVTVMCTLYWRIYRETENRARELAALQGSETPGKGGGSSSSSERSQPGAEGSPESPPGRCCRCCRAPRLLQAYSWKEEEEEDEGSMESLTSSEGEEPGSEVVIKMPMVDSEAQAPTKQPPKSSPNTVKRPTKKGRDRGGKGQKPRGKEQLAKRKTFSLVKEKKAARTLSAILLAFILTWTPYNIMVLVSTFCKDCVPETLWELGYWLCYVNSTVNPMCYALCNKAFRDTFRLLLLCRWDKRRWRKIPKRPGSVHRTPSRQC
BAP1 inh: inhibitors of human BAP1 deubiquitinase; recombinant BAP1, Ub-AMC hydrolysis fluorescence kinetic; hits give low values; calls only at 20 µM; 0.48% of 72,000 active; Q92560;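 active = activity remaining at or below 50% of control, provided the compound also passes the data quality filters; inactive = the rest, including low values that fail the filters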
Fluor 339 460: intrinsic fluorescence of library compounds, ex339/em460 – biochemical, MLSMR library, data from DPM-DC assay, artefact control, profiling panel | compound autofluorescence, ex339/em460 nm, NADH buffer; hits give high values; 1 = no-compound wells, NADH background | fluorescence fold increase at 10 µM | 5.5% of 65,000 active | AID 709;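 active = at 10 µM, mean starting fluorescence two-fold or more over control wells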;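 also: signal is the first read of a kinetic run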
Of the large screens only hits and unclear results are named; the others gave an inactive call.

COc1ccc2[nH]c(=O)c(CN(CCN3CCCC3)C(=O)Nc3ccccc3Cl)cc2c1	Fluor 339 460 3.2
Cc1ccc2[nH]c(=O)c(CN(CCN3CCOCC3)C(=O)Nc3ccc(F)cc3)cc2c1	none
CCC1CCc2c(sc(NC(=O)c3ccoc3C)c2C(N)=O)C1 (stereo not given)	Fluor 339 460 2.1 (not shown: BAP1 inh)
CCO/C=C1\C(=O)N(c2ccccc2)C(=O)c2ccccc21	Fluor 339 460 2.2
Cc1cc(C)c2c(n1)nn1c(N3CCN(c4ccccn4)CC3)cc(C)nc21	Fluor 339 460 3
COc1cccc(C(=O)Nc2nnc(-c3ccc(Cl)cc3)o2)c1	none
COc1cc(OC)cc(C(=O)N2CCN(C(=O)c3cccc(F)c3)CC2)c1	none
O=C(Nc1ccc2oc(-c3ccc4ccccc4c3)nc2c1)c1ccc(Cl)c([N+](=O)[O-])c1	none (no result: WNV NS2B-NS3 inh, Abs 340nm, M1 agonist, M1 antag, Fluor 339 460)
CCOc1ccccc1NC(=O)COc1cc(C)ccc1C(C)(C)C	none (no result: WNV NS2B-NS3 inh, Abs 340nm, M1 agonist, M1 antag, Fluor 339 460)
CC(C)Nc1nc(-c2ccccc2)nc(-n2ccnc2)n1	none
COc1ccc2cc(C(c3nnnn3C3CCCC3)N3CCc4ccccc4C3)c(=O)[nH]c2c1 (stereo not given)	none
COc1ccc(O)c(C(=O)CC(=O)c2ccc(F)cc2)c1	none
COc1cc(OC)cc(-c2nc(-c3cc4cc(C)ccc4nc3OC)no2)c1	Fluor 339 460 2.6
NC(=O)c1c(NC(=O)c2cc3ccccc3o2)sc2c1CCC2	Fluor 339 460 2.1
Cc1cc(NC(=O)c2cc(-c3ccccn3)nc3ccccc23)no1	none
COCCn1cc(C(=O)N2CCN(C)CC2)c2c3ccccc3n(C)c2c1=O	Fluor 339 460 4.61
COc1ccc2c(-c3cccnc3)cc(=O)[nH]c2c1	Fluor 339 460 2.1
COc1ccccc1CC(=O)NCc1ccc2c(c1)OCO2	none
CCCC(=O)Nc1ccc(-c2nc3cc(C)c(C)cc3o2)c(O)c1	Fluor 339 460 2.18 (not shown: BAP1 inh)
COC(=O)Cc1c(C)c2ccc(OC(=O)c3ccco3)cc2oc1=O	Fluor 339 460 2.1
Nc1cc(N)cc(-c2nc3ccccc3[nH]2)c1	Fluor 339 460 2.2
CCN1C(=O)C2(C(C#N)=C(N)Oc3cc(C)oc(=O)c32)c2ccccc21 (stereo not given)	none
C(=C\c1ccccc1)/CN1CCN(Cc2ccc3c(c2)OCCO3)CC1	none
COc1cc2ccccc2cc1C(=O)Nc1nnc(-c2ccc(F)cc2)s1	none (no result: WNV NS2B-NS3 inh, Abs 340nm, M1 agonist, M1 antag, Fluor 339 460)
Cc1cccc2cc(C(c3nnnn3Cc3ccccc3)N3CCN(C)CC3)c(=O)[nH]c12 (stereo not given)	none
CC1C2CC(CC1(C)C)N(C(=O)Nc1ccc3nccnc3c1)C2 (stereo not given)	Fluor 339 460 2.2
CC(=O)C(Sc1nc(-c2ccc(F)cc2)nc2c1c(=O)n(C)c(=O)n2C)C(C)=O	none
CCOc1ccc2cc(C#N)c(SCC(=O)N3CCOCC3)nc2c1	Fluor 339 460 2.7 (not shown: BAP1 inh)
CCCOC(=O)C1=C(C)N(CC)C(=O)NC1c1ccc([N+](=O)[O-])cc1 (stereo not given)	none (no result: WNV NS2B-NS3 inh, Abs 340nm, M1 agonist, M1 antag, Fluor 339 460)
CCOc1ccc2[nH]c(=O)c(CN(CC3CCCN3CC)C(=O)NCc3ccccc3)cc2c1 (stereo not given)	Fluor 339 460 3.4 (not shown: BAP1 inh)
Cc1nc2cc(NC(=O)N3CC4(C)CC3CC(C)(C)C4)ccc2n1C (stereo not given)	none
O=C(CSC1=NCCS1)N1CCN(c2ccccc2)CC1	none (no result: WNV NS2B-NS3 inh)
CCc1nnc2sc(-c3ccc(NC(=O)c4ccc5c(c4)OCCO5)cc3)nn12	Fluor 339 460 3.9 (not shown: BAP1 inh)
O=c1c(-c2ccc(Cl)cc2)[n+]([O-])c2ccccc2n1O	M1 agonist 28
CC(C)(C)S(=O)(=O)c1ccc2nc3c(n2c1)CCCC3	Fluor 339 460 3.9
COCCNC(=O)C(C#N)c1nc2ccccc2nc1N1CCCCCC1 (stereo not given)	Fluor 339 460 2.5
Cc1ccc2c(c1)c1ncnc(N3CCN(c4ccccc4)CC3)c1n2C	none
CCCOC(=O)C1=C(C)NC2=C(C(=O)CCC2)C1c1cc(Br)c(O)c(OC)c1 (stereo not given)	none (no result: WNV NS2B-NS3 inh, Abs 340nm, M1 agonist, M1 antag, Fluor 339 460)
Brc1ccc(-c2nn3c(-c4ccccn4)nnc3s2)o1	none
